Reference: PubChem BioAssay AID2540 (Sanford-Burnham Center for Chemical Genomics, 2010)
Among all 330,000 compounds or so, about 4,100 (1.2%) were called active. What follows is part of a selection rich in actives, with near analogues and random picks from the rest. Values without a mark were called inactive. Rule as the data show it: active = inhibition above about 50%; inactive = the rest.

target: Sentrin-specific protease 8 (Homo sapiens) (UniProt Q96LD8); assay: SENP8 protease inhibitors, primary screen, biochemical, luminescence (AID 2540); conditions: purified SENP8, Z-RLRGG-aminoluciferin cleavage, at 10 µM, stronger effect = higher value
Sequence (Q96LD8 whole entry, looked up): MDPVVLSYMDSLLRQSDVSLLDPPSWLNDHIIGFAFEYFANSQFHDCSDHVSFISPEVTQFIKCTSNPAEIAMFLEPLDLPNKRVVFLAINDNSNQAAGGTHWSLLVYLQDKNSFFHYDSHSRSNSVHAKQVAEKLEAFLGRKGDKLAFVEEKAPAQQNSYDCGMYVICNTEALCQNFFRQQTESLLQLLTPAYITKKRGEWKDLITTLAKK

Row | SMILES | inhibition
1 | C=CCSc1nnc(Cn2c(=O)sc3ccccc32)n1C | -1.6%
2 | Nc1ccc2nn(-c3ccc(Cl)cc3)nc2c1 | 86.7% (active)
3 | O=C(O)c1cccc(N=NN2CCCCCC2)c1 | 88.8% (active)
4 | CN1CCN(C2Cc3ccc(Cl)cc3Sc3ccc(F)cc32)CC1 (stereo not drawn) | -10.9%
5 | CN(Cc1c(F)cccc1Cl)C(=O)CNC(=O)c1ccc2c(c1)OCO2 | -2.64%
6 | COc1ccc(NC(=O)C2CCCN(S(=O)(=O)c3cccc4cccnc34)C2)cc1 (stereo not drawn) | 6%
7 | CCOc1ccc(NC(=S)N2CCC(NC(=O)c3ccccc3)CC2)cc1 | -6%
8 | CCOC(=O)c1sc(NC(=O)c2sc(C)nc2C)nc1C | 13.7%
9 | Cc1ccc(S(=O)(=O)NC(=O)c2cccc(C)c2)cc1 | -5.51%
10 | Cn1nnnc1-c1cc(Cl)cc(Cl)c1 | 3.44%
11 | O=C(Nc1nnc(S(=O)(=O)N2CCCCCC2)s1)c1cccc(Br)c1 | 71.5% (active)
12 | CCCCN1Cc2c(nc3cc(-c4ccccc4)[nH]n3c2=O)C1=O | 1.85%
13 | Cc1sc(NC(=S)NC(=O)c2cccs2)nc1-c1ccc(CC(C)C)cc1 | 13.2%
14 | CNS(=O)(=O)c1ccc(NC(=O)Nc2ccc3c(c2)OCO3)cc1 | -9.35%
15 | CC1(C)CC(=O)C(C=NCCN2CCN(C(=S)Nc3cccc(Cl)c3)CC2)=C(O)C1 | 0.407%
16 | COc1ccc(/C=C2\SC(=O)N(CCC(=O)NC3CCS(=O)(=O)C3)C2=O)cc1 (stereo not drawn) | 2.13%
17 | O=[N+]([O-])c1c(NCCO)cc(Sc2nc3ccccc3s2)c2nonc12 | 85% (active)
18 | Cc1cccc(NC(=O)Nc2ccc3c(c2)OCO3)n1 | 13.3%
19 | O=C(Nc1cccc2ccccc12)c1onc2c1CCCC2 | 71.5% (active)
20 | O=C(NCC(=O)N1CCN(c2ccccc2O)CC1)c1ccc2ccccc2c1 | -4.96%
21 | CC(C)c1c(C(=O)N/N=C/c2ccc(-c3ccccc3)cc2)nnn1-c1nonc1N | 9.04%
22 | COc1ccccc1N1CC(O)=C(c2nc3ccccc3s2)C1=N | -8.72%
23 | COc1ccc(F)cc1C(=O)C1CCCN(C(=O)CCc2ccccn2)C1 (stereo not drawn) | 29.7%
24 | O=C(Nc1ccccc1C(=O)O)c1ccc(N2C(=O)C3CC=CCC3C2=O)cc1 (stereo not drawn) | 21.2%
25 | CNC(C)C#Cc1ccc2sc3cc(OC)c(OC)cc3c(=O)c2c1 (stereo not drawn) | 70.5% (active)

Row | SMILES | inhibition
26 | CN(CCOc1ccccc1)Cc1nc2cc(Cl)ccc2c(=O)[nH]1 | 0.32%
27 | CN=C(NC#N)NCCSCc1nc[nH]c1C | -4.47%
28 | COc1cc(/C=N/N=C(\N)c2nonc2N)cc(OC)c1OC | -1.1%
29 | Cc1ccccc1N1CC(c2nc3ccccc3[nH]2)CC1=O (stereo not drawn) | 2.73%
30 | CC(C)c1ccc(C(=O)OC2CCOC2=O)cc1 (stereo not drawn) | 2.09%
31 | CC(C)CC(=O)NC(=S)Nc1ccc(F)cc1F | 3.9%
32 | CC(C)NC(=S)NN=C1CCCCCCCCCCC1 | -4.77%
33 | O=C(Nc1c2c(nn1-c1ccccc1)CS(=O)(=O)C2)C1CCCC1 | -3.98%
34 | C/C(=N\NC(=O)c1ccc(C)cc1)C1C(=O)c2ccccc2C1=O | 86.8% (active)
35 | CCOc1ccccc1OCCCNCc1ccccc1 | -6.65%
36 | Cc1cc(C(F)(F)F)nn1CC(=O)N1CCCC1 | -6.86%
37 | CC1(C)Cc2ccccc2-c2nnc(-c3cccc(O)c3)n21 | -5.27%
38 | CC(NC(=O)c1cc2cc(Cl)ccc2oc1=N)c1ccccc1 (stereo not drawn) | -6.62%
39 | Cn1cccc1C(=O)OCC(=O)c1ccc(Br)s1 | 75.8% (active)
40 | CCC(C)Cn1c(O)cc2nn(-c3nc4ccccc4s3)c(=O)c-2c1C (stereo not drawn) | 48%
41 | S=c1[nH]nc(-c2cc(-c3ccccc3)n[nH]2)n1/N=C/c1c2ccccc2cc2ccccc12 | -9.93%
42 | CSc1ccc(/C=N/NC(=O)c2cccc(Cl)c2)cc1 | 89.4% (active)
43 | O=C(CCCCO)c1ccc(O)c(Cl)c1 | -4.6%
44 | COc1ccc2c(c1OC)C(=O)OC2Nc1nc(-c2ccccc2)cs1 (stereo not drawn) | 1.85%
45 | O=C(COC(=O)c1cnccn1)Nc1cccc2ccccc12 | 1.04%
46 | Brc1ccc2nc(N3CCCC3)sc2c1 | 85.2% (active)
47 | O=C(O)CN1C(=O)CC(Cc2ccccc2)C1=O (stereo not drawn) | 4.48%
48 | Cc1ccc(NC(=O)c2ccc(S(=O)(=O)NCC3CCCO3)cc2)cc1C (stereo not drawn) | 9.11%
49 | Cc1nonc1C(=O)N/N=C/c1ccc(O)cc1 | 97.5% (active)
50 | COc1ccccc1NC(=O)COC(=O)CNC(=O)C1CCCCC1 | 8.04%

Row | SMILES | inhibition
51 | CN(C(=O)Nc1ccc(Cl)cc1)n1cnc2ccccc2c1=O | -6.28%
52 | N#Cc1ccccc1NC(=O)c1ccc2c(c1)OCO2 | 0.633%
53 | CCOC(=O)c1sc(N(Cc2ccccc2)C(=O)CN2C(=O)CN(C)C2=O)nc1C | 5.69%
54 | COc1cc(/C=C/C(=O)O)cc(S(=O)(=O)Nc2ccccc2C(=O)NCCc2ccccc2)c1OC | 0.693%
55 | O=C(Nc1cccc(NC(=O)c2cccc(F)c2)c1)c1ccccc1 | -15.3%
56 | CN(C)c1cc(-c2ccc(F)cc2)oc(=O)c1Cl | 2.47%
57 | Cc1ccccc1Nc1nc(-c2cccnc2)cs1 | 44%
58 | Cc1noc(C)c1/C=N/Nc1ccc2ccccc2n1 | -8.03%
59 | CC(C)N(C(=O)Cn1cc(SCC(=O)N2CCCC2)c2ccccc21)C(C)C | 55.6% (active)
60 | CC(=O)Nc1ccccc1NC(=O)c1cc(C)cc(C)c1 | -8.13%
61 | O=C(Nc1sc2c(c1C(=O)O)CCC2)c1ccccc1F | 86.7% (active)
62 | CN(CC(=O)Nc1ccc(Cl)cc1)CC(=O)Nc1cccc2ccccc12 | -2.39%
63 | CCOC(=O)C1CCN(S(=O)(=O)c2ccc3c(c2)N(C)C(=O)CC(=O)N3C)CC1 | 2.4%
64 | O=C(Nc1ccccc1)c1ccc2c(c1)OCO2 | 66.7% (active)
65 | Cc1cccnc1CCNC(=O)C1CCC(=O)N(Cc2cccc(F)c2)C1 (stereo not drawn) | -1.77%
66 | Cc1c(CC(=O)NCC(=O)NCC(=O)O)c(=O)oc2cc3oc4c(c3cc12)CCCC4 | -13.4%
67 | O=C(Nc1nnc(C2CC2)s1)c1cc(Cl)sc1Cl | -4.61%
68 | O=C(Nc1ccc(Cl)cn1)c1cnn2cccnc12 | -0.161%
69 | O=C(NC(=S)N1CCCCC1c1cccnc1)c1ccccc1 (stereo not drawn) | -8.93%
70 | CCCOc1ccc(CNC(=O)C2CCN(c3nn4c(=O)cc(C)nc4s3)CC2)cc1 | 7.56%
71 | COc1ccc(OC)c(NC(=O)Cn2c(=O)oc3ccccc32)c1 | -1.75%
72 | COc1ccc(Br)cc1CN(C)CC(=O)Nc1cc([N+](=O)[O-])ccc1OC | -6.64%
73 | CCOC(=O)C1=C(NC(=S)NC(=O)c2ccccc2)c2ccccc2CC1(C)C | -5.5%
74 | COc1cccc(C(=O)NC(=O)Nc2nc(C)cc(C(F)(F)F)n2)c1 | -10.3%
75 | CCc1cc(CNC(=O)CC2C(=O)NCCN2CC2CCCCC2)on1 (stereo not drawn) | -2.78%

Row | SMILES | inhibition
76 | CCCOc1ccc(C(=O)NCCc2ccccc2)cc1 | 52% (active)
77 | COc1cc(C#Cc2ccc3cc(CCCO)oc(=O)c3c2)cc(OC)c1 | 69.6% (active)
78 | CC(C)CN(C(=O)CSc1nncn1C)C1CCS(=O)(=O)C1 (stereo not drawn) | -3.63%
79 | C=CCOc1ccc(/C=C2\SC(=S)N(CCC(=O)O)C2=O)cc1 | 97.6% (active)
80 | N#Cc1ccc(OCc2nnc(-c3ccc([N+](=O)[O-])cc3)o2)cc1 | 7.85%
81 | O=C(Oc1ccc(-c2nc(-c3ccccn3)no2)cc1)c1ccccc1 | 97.3% (active)
82 | CC(C)C(=O)Nc1cccc(C(=O)Nc2ccc3c(c2)OCO3)c1 | 1.49%
83 | Cc1ccc(-c2cc(N)on2)cc1 | -6.42%
84 | Brc1ccc(-c2noc(-c3ccccc3)n2)o1 | 73% (active)
85 | CCOC(=O)c1cnc(COc2ccccc2Cl)[nH]c1=O | -10.8%
86 | COc1cc(NC(=O)COC(=O)c2ccc([N+](=O)[O-])s2)cc(OC)c1OC | 63.8% (active)
87 | CC(C)N(C(=O)Cn1c(SCC(=O)N2CCN(c3ccccc3)CC2)nc2ccccc21)C(C)C | 3.06%
88 | CC(C)(C)SCCNC(=O)c1cccc([N+](=O)[O-])c1 | -0.846%
89 | CCN1CCN(c2cc3nc(C)n(Cc4ccccc4)c(=O)c3cc2NC(=O)c2ccccc2F)CC1 | -6.48%
90 | CCOc1ccc(C(O)Cn2c(=N)n(CCN3CCCCC3)c3ccccc32)cc1 (stereo not drawn) | 4.64%
91 | NC1=NN(c2cccc(C(=O)O)c2)C(=O)C1 | -5.54%
92 | Nc1ccc(-c2nnc(-c3ccccc3)o2)cc1 | 40%
93 | Clc1ccc(-c2csc(-c3ccncc3)n2)cc1 | -22.5%
94 | CC(C)CCNC(=O)c1ccc2c(Cl)c3c(nc2c1)CCC3 | 81.1% (active)
95 | CC(C)CCN1CCN(C/C=C/c2ccco2)CC1CCO (stereo not drawn) | 4.76%
96 | COc1cc2ccccc2cc1C(=O)Nc1nc(C)c(C(C)=O)s1 | -0.787%
97 | Cc1cc(C(=O)CCl)c(C)n1CC1COc2ccccc2O1 (stereo not drawn) | -8.88%
98 | COc1ccc(C(=O)Nc2ccccc2C(=O)N2CCN(c3ccccc3)CC2)cc1 | 0.756%
